In the library only some 6.5% were active in any assay of this set; here they are far more common.
Abs 340nm – compound absorbs light at 340 nm | compound absorbance at 340 nm, fold over control | fold change at 10 µM | 65,000 tested, under 10 active | AID 708;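 active = at 10 µM dose, initial 340 nm absorbance at least 2 fold that of control wells; inactive = change under 2 fold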;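 also: initial absorbance extrapolated from kinetic A340 decline of NADH oxidation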
NADH enzymes – inhibitors of enzymes used to reach an NAD/NADH endpoint | coupled PK/LDH NADH assays, four targets | IC50, µM (titrated, usually from 10 µM), for the others: top-dose inhibition | hit rate 0.02% among 65,000;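 active = single-dose screening hits from any of four coupled enzyme assays that gave an IC50 when retested across doses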;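 also: the DPM-DC format reads NADH fluorescence rather than 340 nm absorbance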
PMK inhibit – inhibitors of Streptococcus pneumoniae phosphomevalonate kinase. inhibition, % at 10 µM. hit rate 0.49% among 65,000. AID 539. purified PMK, PK/LDH-coupled NADH absorbance 340 nm;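 active = top-ranked compounds by inhibition in the single 10 µM screen, taking a fixed number of the strongest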;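 also: 0% = full reaction with DMSO carrier and 100% = background rate without enzyme reaction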
Fluor 339 460 – intrinsic fluorescence of library compounds, ex339/em460 – biochemical, MLSMR library, data from DPM-DC assay, artefact control, profiling panel | compound autofluorescence, ex339/em460 nm, NADH buffer; stronger effect = higher value; 1 = no-compound wells, NADH background | fluorescence fold increase at 10 µM | hit rate 5.5% among 65,000 | AID 709;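 active = at 10 µM, mean starting fluorescence two-fold or more over control wells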;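 also: signal is the first read of a kinetic run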
Spn MK inh – blocks S. pneumoniae mevalonate kinase; purified MK, PK/LDH-coupled NADH absorbance 340 nm; inhibition, % at 10 µM; hit rate 0.48% among 65,000;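 active = ranked among the strongest by inhibition in the single 10 µM screen, a fixed top-ranked set picked for dose follow-up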
DPM-DC inhibit – blocks S. pneumoniae diphosphomevalonate decarboxylase | purified DPM-DC, PK/LDH coupled NADH fluorescence | calls only at 10 µM | hit rate 0.49% among 65,000;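 active = the 320 compounds with the highest percent inhibition in the single-dose primary screen, excluding strongly autofluorescent ones, cut at about 32% in these data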;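 also: kinetic rate of NADH fluorescence loss reporting ADP formed by the decarboxylase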
* hit, by the source's call; i = inactive; x = no result given; + = active, no number.

SMILES | Abs 340nm | NADH enzymes | PMK inhibit | Fluor 339 460 | Spn MK inh | DPM-DC inhibit
Cc1c(C(=O)N2CCN(c3ccc(C(F)(F)F)cn3)CC2)oc2ccccc12 | 1 | 5.0% | 9.0 | 1.06 | 6.0 | i
COc1cccc(CN2CCN(C(=O)CC(C)C)CC2)c1 | 1.07 | 7.0% | 7.0 | 1.04 | 61.0* | i
Clc1ccc2nc(N3CCNCC3)nc(-c3ccccc3)c2c1 | 0.95 | 12.0% | 15.0 | 2.28* | 8.0 | x
COc1ccc(-c2nc3c(=O)n(C)c(=O)[nH]c3n2CCc2ccccc2)cc1 | 1.04 | 5.0% | 2.0 | 3.85* | 7.0 | x
CC1(C)Cc2nc3sc4c(=O)[nH]cnc4c3cc2CS1 | 1.06 | 18.0% | 8.0 | 2.79* | 9.0 | +
O=C(c1ccco1)c1nnn(Cc2ccccc2)c1-c1ccccc1 | 1.01 | 1.0% | 4.0 | 1.05 | 1.0 | i
CCCCn1c(SCC(=O)c2ccc(OC)cc2OC)nc2cc(S(N)(=O)=O)ccc21 | 1.05 | 14.0% | 10.0 | 2.53* | 4.0 | i
C=CCNc1ncnc2c1[nH]c1ccccc12 | 1.08 | 11.0% | 8.0 | 2.49* | 6.0 | i
Cc1ccc(S(=O)(=O)Nc2ccc(Br)cc2/C=N/n2cnnc2)cc1 | 1.04 | 4.0% | 5.0 | 1.19 | 6.0 | i
NC(=O)c1cc2ccc(O)cc2oc1=NCc1ccccc1 | 1.03 | 10.0% | 19.0 | 4.64* | 0.0 | x
CCc1c(C)nc(/N=C(/NC(=O)c2ccccc2)Nc2ccccc2OC)[nH]c1=O | 1.06 | 9.0% | 10.0 | 1.05 | 10.0 | i
O=C(c1ccco1)N1CCN(C(=O)c2cc(-c3ccncc3)nc3ccc(Br)cc23)CC1 | 1.07 | 4.0% | 5.0 | 1.05 | 4.0 | i
CC(=O)c1cccc(N(C(=O)c2ccco2)C(C(=O)NC2CCCC2)c2ccncc2)c1 (stereo not given) | 0.99 | 8.0% | 18.0 | 1.1 | 7.0 | i
CN1CC=C2C(C#N)=C(N)C(C#N)(C#N)C(c3cccc(Cl)c3Cl)C2C1 (stereo not given) | 0.99 | 4.0% | 0.0 | 1.59 | 19.0 | i
Cc1cc(C)c(NC(=O)C2CSCCS2)c(C)c1 (stereo not given) | 0.98 | 3.0% | 16.0 | 1.02 | 0.0 | i
Cc1onc(-c2ccccc2Cl)c1C(=O)Nc1cccc(-c2cn3cccnc3n2)c1 | 1.03 | 3.0% | 10.0 | 3.55* | 2.0 | x
CN(C)c1oc(-c2ccccc2Cl)nc1S(=O)(=O)c1ccccc1 | 1.07 | 7.0% | 0.0 | 1.15 | 8.0 | i

Compound activity from PubChem BioAssay.
